Results filed as inconclusive are left out. Entries that show only a call come without a potency. Active and inactive are the calls of the source. Unless noted, calls follow the shape of the dose curve; as a rule, active = well fitted curve in the direction sought with a large enough effect in the repeat runs; inconclusive = weak or mixed curves; inactive = no such curve, though single readings can be large; an effect the other way counts as inactive or inconclusive.
Columns and labels:
[1] = A CellTox Green Cytotoxicity Assay to monitor cytotoxicity in HepG2 cells - 0 hour (AID 1224882); also: nearly all actives have a fitted effect of over 35% in size
Method in brief: (§1)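 Fluorescent DNA-binding dye, 600 HepG2 cells/well, 5 h preincubation then compound in DMSO; same plates read at 0–40 h, 37 C.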

[2] = A CellTox Green Cytotoxicity Assay to monitor cytotoxicity in HepG2 cells - 32 hour (AID 1224883); also: nearly all actives have a fitted effect of over 50% in size; also: potency is read from the fitted curve at half-maximal effect
Method in brief: as §1

[3] = A CellTox Green Cytotoxicity Assay to monitor cytotoxicity in HEK293 cells - 8 hour (AID 1224884); also: nearly all actives have a fitted effect of over 35% in size; also: potency is read from the fitted curve at half-maximal effect
Method in brief: (§2)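 Homogeneous no-lysis format: HEK293 cell suspension mixed with CellTox Green reagent, seeded, incubated 5 h at 37 C/5% CO2, then dosed by pintool with compound in DMSO.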

[4] = qHTS RealTime-Glo MT Cell Viability Assay in HepG2 cells - 16 hour (AID 1224885); also: nearly all actives have a fitted effect of over 50% in size; also: potency is read from the fitted curve at half-maximal effect
Method in brief: (§3)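 Cells + NanoLuc/prosubstrate dispensed (600 cells/well) → 5 h at 37 C/5% CO2 → compounds in DMSO transferred → 40 h incubation at 37 C, luminescence read at 0, 8, 16, 24, 32, 40 h.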

[5] = qHTS RealTime-Glo MT Cell Viability Assay in HEK293 cells - 8 hour (AID 1224887); also: nearly all actives have a fitted effect of over 50% in size; also: potency is read from the fitted curve at half-maximal effect
Method in brief: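 Measured as luminescence from the same continuously cultured HEK293 wells at successive time points (0, 8, 16, 24, 32, 40 h) after compound addition. Reagent present from seeding; dosing at 5 h; incubation 37 C.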

[6] = A CellTox Green Cytotoxicity Assay to monitor cytotoxicity in HEK293 cells - 16 hour (AID 1224888); also: nearly all actives have a fitted effect of over 35% in size; also: potency is read from the fitted curve at half-maximal effect
Method in brief: as §2

[7] = A CellTox Green Cytotoxicity Assay to monitor cytotoxicity in HepG2 cells - 8 hour (AID 1224890); also: nearly all actives have a fitted effect of over 45% in size; also: potency is read from the fitted curve at half-maximal effect
Method in brief: as §1

[8] = qHTS assay to identify small molecule antagonists of the estrogen receptor alpha (ER-alpha) signaling pathway using the BG1 cell line in the presence of 0.1 nM 17-beta-estradiol - cell viability counter screen (AID 1259241); also: nearly all actives have a fitted effect of over 40% in size; also: potency is read from the fitted curve at half-maximal effect
Method in brief: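 VM7Luc4E2, 4,000 cells/well, phenol red-free medium + 10% charcoal-stripped FBS; 24 hr plating; cpd + 0.1 nM E2 final, 22 hr 37C/5% CO2; CellTiter-Fluor 30 min, fluorescence.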

[9] = qHTS assay to identify small molecule antagonists of the androgen receptor (AR) signaling pathway using the MDA cell line in the presence of 0.5 nM R1881 - cell viability counter screen (AID 1259242); also: nearly all actives have a fitted effect of over 45% in size; also: potency is read from the fitted curve at half-maximal effect
Method in brief: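 Human breast carcinoma MDA-kb2 cells, cultured without CO2, receive compounds alongside 0.5 nM (final) R1881 agonist. After 16 hr at 37C, viability is taken as live-cell protease signal.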

[10] = qHTS assay to identify small molecule HDAC inhibitors (AID 1259364);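 also: wild-type HCT-116 cells with endogenous class I/II HDAC activity; top concentration of the series differs between compounds; nearly all actives have a fitted effect of over 45% in size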
Method in brief: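 After a 2 hr compound incubation (37C, 5% CO2), HCT-116 cells seeded at 1,500/well the day before received HDAC-Glo reagent; signal read as luminescence after 30 min at room temperature.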

[11] = qHTS assay to identify small molecule HDAC inhibitors - cell viability counter screen (AID 1259365); also: series mostly up to about 92 µM; nearly all actives have a fitted effect of over 50% in size
Method in brief: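 Luminescence from CellTiter-Glo, developed 30min at room temperature, reports viability of wild-type HCT-116 cells treated 2hr with compounds at 37 C and 5% CO2 after overnight plating.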

[12] = qHTS assay to identify small molecule agonists of the sonic hedgehog signaling (Shh) pathway - cell viability counter screen (AID 1259366); also: nearly all actives have a fitted effect of over 50% in size; also: potency is read from the fitted curve at half-maximal effect
Method in brief: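 Cytotoxicity counter screen run in the same wells as the Shh reporter assay. NIH/3T3 cells carrying a Gli1 response element–driven luciferase were treated with DMSO-dissolved compounds for 24hr, and live-cell protease activity was measured with CellTiter-Fluor.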

[13] = qHTS assay to identify small molecule antagonists of the sonic hedgehog signaling (Shh) pathway (AID 1259369; calls by dose curve; also: nearly all actives have a fitted effect of over 45% in size; also: potency is read from the fitted curve at half-maximal effect)
Method in brief: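 Gli1 transcriptional reporter (firefly Luc) in NIH/3T3 background, conditioned-medium activated. 24hr exposure, luminescence endpoint.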

[14] = qHTS RealTime-Glo MT Cell Viability Assay in HepG2 cells - 0 hour (AID 1224889); also: nearly all actives have a fitted effect of over 50% in size
Method in brief: as §3

[15] = target: Androgen receptor (Homo sapiens) (UniProt P10275); assay: qHTS assay to identify small molecule antagonists of the androgen receptor (AR) signaling pathway using the MDA cell line in the presence of 0.5 nM R1881 (AID 1259243)
Chain of Androgen receptor (Homo sapiens) (P10275 whole entry, looked up): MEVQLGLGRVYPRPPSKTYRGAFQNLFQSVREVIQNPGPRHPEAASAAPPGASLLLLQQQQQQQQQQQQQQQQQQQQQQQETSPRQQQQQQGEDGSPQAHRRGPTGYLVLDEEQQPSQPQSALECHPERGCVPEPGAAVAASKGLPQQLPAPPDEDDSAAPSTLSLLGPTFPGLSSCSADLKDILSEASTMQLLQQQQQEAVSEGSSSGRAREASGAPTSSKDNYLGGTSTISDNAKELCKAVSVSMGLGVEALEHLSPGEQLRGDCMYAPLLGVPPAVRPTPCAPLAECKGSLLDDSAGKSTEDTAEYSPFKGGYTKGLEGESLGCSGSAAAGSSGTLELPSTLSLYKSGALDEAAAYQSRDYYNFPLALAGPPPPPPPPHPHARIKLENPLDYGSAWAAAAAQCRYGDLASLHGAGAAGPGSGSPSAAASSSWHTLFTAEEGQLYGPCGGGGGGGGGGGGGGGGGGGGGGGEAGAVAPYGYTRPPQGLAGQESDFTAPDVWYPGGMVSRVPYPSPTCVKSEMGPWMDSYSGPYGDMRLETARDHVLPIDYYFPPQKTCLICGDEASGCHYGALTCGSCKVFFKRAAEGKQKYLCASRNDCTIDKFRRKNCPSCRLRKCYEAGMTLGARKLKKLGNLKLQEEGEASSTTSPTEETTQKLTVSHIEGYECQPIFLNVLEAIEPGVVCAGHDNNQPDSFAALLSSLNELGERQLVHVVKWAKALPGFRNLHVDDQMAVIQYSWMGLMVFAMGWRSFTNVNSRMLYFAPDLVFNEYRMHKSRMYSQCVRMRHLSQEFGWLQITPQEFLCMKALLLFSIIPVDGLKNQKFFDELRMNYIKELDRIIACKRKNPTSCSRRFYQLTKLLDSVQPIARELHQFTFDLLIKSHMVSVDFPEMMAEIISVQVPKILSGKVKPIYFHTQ
Method in brief: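 Cells: MDA-kb2 (MMTV-luc). Stimulus: 0.5 nM R1881. Time: 16 hr, 37C, no CO2. Detection: ONE-Glo luminescence after 30 min at RT.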

[16] = target: Estrogen receptor (Homo sapiens) (UniProt P03372); assay: qHTS assay to identify small molecule antagonists of the estrogen receptor alpha (ER-alpha) signaling pathway using the BG1 cell line in the presence of 0.1 nM 17-beta-estradiol (AID 1259244); also: nearly all actives have a fitted effect of over 50% in size; also: potency is read from the fitted curve at half-maximal effect
Chain of Estrogen receptor (Homo sapiens) (P03372 whole entry, looked up): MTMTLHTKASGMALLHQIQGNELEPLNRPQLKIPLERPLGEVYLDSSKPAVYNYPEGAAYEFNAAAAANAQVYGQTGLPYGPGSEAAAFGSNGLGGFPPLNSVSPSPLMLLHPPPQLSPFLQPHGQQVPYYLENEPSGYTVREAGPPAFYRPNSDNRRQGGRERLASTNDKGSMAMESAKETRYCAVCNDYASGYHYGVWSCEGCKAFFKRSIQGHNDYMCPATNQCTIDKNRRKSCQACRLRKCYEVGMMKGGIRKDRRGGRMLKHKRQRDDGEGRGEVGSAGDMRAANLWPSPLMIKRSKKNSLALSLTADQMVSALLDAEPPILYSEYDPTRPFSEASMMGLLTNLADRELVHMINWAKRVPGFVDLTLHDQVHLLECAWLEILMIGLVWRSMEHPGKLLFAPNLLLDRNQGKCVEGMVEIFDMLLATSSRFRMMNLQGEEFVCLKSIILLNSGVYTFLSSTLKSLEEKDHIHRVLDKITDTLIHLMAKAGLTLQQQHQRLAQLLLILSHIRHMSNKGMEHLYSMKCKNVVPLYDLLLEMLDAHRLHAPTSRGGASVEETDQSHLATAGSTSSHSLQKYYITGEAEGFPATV
Method in brief: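 Seeding of stripped-serum-adapted VM7Luc4E2 cells, 24 h attachment, compound transfer, then 0.1 nM final 17beta-estradiol; after 22 h incubation, ONE-Glo reagent and luminescence reading.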

[17] = qHTS assay to identify small molecule antagonists of the sonic hedgehog signaling (Shh) pathway - cell viability counter screen (AID 1259367); also: nearly all actives have a fitted effect of over 55% in size; also: potency is read from the fitted curve at half-maximal effect
Method in brief: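 Conditioned medium drove Shh signaling in 3T3 Gli1-Luc cells exposed to compounds at 37C and 5% CO2. Viability was determined from CellTiter-Fluor fluorescence, with reagent incubated 1 hr after 23 hr of treatment.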

[18] = qHTS assay to identify small molecule agonists of the sonic hedgehog signaling (Shh) pathway (AID 1259368; calls by dose curve; also: nearly all actives have a fitted effect of over 15% in size; also: potency is read from the fitted curve at half-maximal effect)
Method in brief: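 Stable NIH/3T3 Gli1-Luc reporter clone; 24 hr cpd exposure after a 4 hr settling period; luminescence endpoint.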

SMILES | Potency [1] | Potency [2] | Potency [3] | Potency [4] | Potency [5] | Potency [6] | Potency [7] | Potency [8] | Potency [9] | Potency [10] | Potency [11] | Potency [12] | Potency [13] | Potency [14] | Potency [15] | Potency [16] | Potency [17] | Potency [18]
CC(C)c1ccc2c(c1)CC[C@H]1[C@](C)(CN)CCC[C@]21C | inactive | 12.3 µM (active) | 38.9 µM (active) | 17.4 µM (active) | 21.9 µM (active) | 24.5 µM (active) | 43.6 µM (active) | inactive | 48.6 µM (active) | inactive | inactive | 48.6 µM (active) | 15.4 µM (active) |  |  |  |  | 
C=CC(=O)OCC(CO)(COCC(COC(=O)C=C)(COC(=O)C=C)COC(=O)C=C)COC(=O)C=C | inactive | 21.6 µM (active) | inactive | 5.43 µM (active) |  |  | inactive | 15.2 µM (active) | 3.03 µM (active) | inactive |  |  | 0.48 µM (active) | inactive | 2.4 µM (active) | 17 µM (active) | 3.03 µM (active) | 0.957 µM (active)
COCCCC/C(=N\OCCN)c1ccc(C(F)(F)F)cc1 | inactive | 26.8 µM (active) | inactive | inactive | inactive | inactive | inactive | inactive | inactive | inactive | inactive | inactive |  | inactive |  | inactive | inactive | inactive
CCCCCOc1ccccc1/C(=C\SC)n1ccnc1 | inactive | inactive | inactive | inactive |  | inactive | inactive | inactive | inactive | inactive | inactive | inactive | inactive |  |  |  | inactive | inactive

— PubChem BioAssay (Tox21)
